The list is not random: actives were taken first. Their share in the collection is about 19%.
IL1B secr inh: inflammasome signaling inhibition, IL-1 beta readout. activity change, % at 57.5 µM. 360,000 tested, 4.7% active. AID 743279. THP-1 LPS/ATP IL-1B secretion, AlphaLISA, 16 h; active compounds read low; in the data active means activity change below about -50%; inconclusive means mostly about -30% to -49%
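THP-1 cells pretreated 1 hr with compounds (up to 57.5 uM final), then stimulated with LPS (250 ng/mL final) plus ATP (1.25 mM final); secreted IL-1B measured by AlphaLISA after 16 hr, decreased signal indicating inhibition.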
HT1080-NT tox: kills 2HG-producing HT-1080-NT fibrosarcoma cells; HT-1080-NT fibrosarcoma viability, CellTiter-Glo ATP luminescence, 48 h; Potency, µM (top dose mostly 46.1 µM), without a hit: at the highest dose activity, negative = less viability, actives largely listed as cytotoxic; 360,000 tested, 1.6% active;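 further: NT is the 2HG producing partner of a matched IDH1 knockdown line; potency means the concentration at half of the fitted maximal effect; 0% = DMSO-treated cells and -100% = media-only wells without cells; nearly all actives have a fitted effect of over 55% in size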
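750 cells/well, RPMI + 5% FBS; 2 h settle, compound pin-transfer, 48 h at 37 degrees C. CellTiter-Glo 10 min RT, luminescence. Normalized to DMSO and media-only wells.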
TDP1 cell CPT: growth inhibition of DT40 Tdp1-/-;hTDP1 cells with camptothecin (screen for TDP1 inhibitors) | chicken DT40 Tdp1-/-;hTDP1 cells + 20 nM CPT, ATP luminescence, 48 h | Potency, µM (doses to about 46.2 µM), for inactives: at the highest dose activity change, negative = growth inhibition, actives largely listed as inhibitors | 420,000 tested, 12% active; further: potency means the concentration at half of the fitted maximal effect; nearly all actives have a fitted effect of over 55% in size
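Cell growth measured by CellTiter-Glo luminescence after a minimum 48 h, 37 C compound exposure with 20 nM CPT in Tdp1-knockout DT40 cells stably expressing hTDP1, seeded 400/well; qHTS titration format.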
TDP1 cell noCPT: qHTS for Inhibitors of human tyrosyl-DNA phosphodiesterase 1 (TDP1): qHTS in cells in absence of CPT. DT40 Tdp1-/- hTDP1 cells, no CPT, ATP luminescence, 48 h. Potency, µM (highest dose often 46.2 µM), without a hit: at the highest dose activity change, negative = growth inhibition, actives largely listed as inhibitors. 420,000 tested, 15% active; further: potency means the concentration at half of the fitted maximal effect; nearly all actives have a fitted effect of over 55% in size
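No-CPT arm: Tdp1-/-;hTDP1 DT40 cells (400/well) plus compounds, incubated ≥48 hr at 37 °C. Readout CellTiter-Glo luminescence.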
HT1080 IDH1KD tx: HT-1080 IDH1 knockdown cell toxicity (counter line). HT-1080 IDH1 knockdown viability, ATP luminescence, 48 h. Potency, µM (series often up to 46.1 µM), for the others: at the top dose activity, negative = toxicity, actives largely listed as cytotoxic. 360,000 tested, 2% active. AID 686971;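 further: potency means the concentration at half of the fitted maximal effect; 0% = DMSO wells and -100% = cell-free medium wells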
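Using the IDH1-knockdown HT-1080 line run in the same batch and compound series as the NT line, viability after 48 h at 37 °C was determined by CellTiter-Glo luminescence and expressed as % activity.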
An asterisk follows results filed as active; ? = inconclusive; / = no result shown; ! = not confirmed by another sample; [ ] = dose if it differs, or a comment. Unless noted, the call rests on the fitted dose curve; in most records, active means well fitted curve in the direction sought with a large enough effect; inconclusive means small, poorly fitted or top-dose-only effect, or another doubt; inactive means no such curve, though single readings can be large; an effect the other way counts as inactive or inconclusive. Unless noted, on the % scale 0 is the no-effect control and ±100 the full control effect.

SMILES	IL1B secr inh	HT1080-NT tox	TDP1 cell CPT	TDP1 cell noCPT	HT1080 IDH1KD tx
CC(C)(CO)Nc1nc(Cl)nc(NC2CCCCC2)n1	12	0%	-5%	?	3%
COc1ccc(CCC(=O)NCc2ccccc2OC)cc1	-19	-2%	-14%	5%	-3%
CC(=O)c1ccc(NC(=O)C2CCC(CNS(=O)(=O)c3ccc(Br)s3)CC2)cc1 (configuration not stated)	/	/	11%	-14%	/
COc1cccc(CNC(=O)c2ccccc2NC(=O)C2=C(C)OCCS2)c1OC	-20	-8%	18µM*	12µM*	-10%
Cc1ccc(-n2ncc3c(SCc4cccnc4)ncnc32)c(C)c1	-13	?	16µM*	12µM*	?
CCOC(=O)c1c(C)[nH]c(C)c1C(=O)COC(=O)c1cc(OC)c(OC)cc1OC	12	-2%	-22%	?	-9%
COc1cccc(NC(=O)COC(=O)C2CC(=O)N(c3ccc(C)cc3)C2)c1 (configuration not stated)	27	1%	9%	4%	10%
COc1cccc(-c2ccc(O)c(CNC(c3ccccc3)c3ccc(Cl)cc3)c2)n1 (configuration not stated)	/	/	-6%	-27%	/
O=C(OCC(F)(F)C(F)F)c1ccccc1C(=O)Oc1ccc(F)cc1F	6	16%	-30%	-10%	-4%
O=C(c1cccc(F)c1)N1CCC[C@@]2(CCN(Cc3nccs3)C2)C1	/	/	2%	-17%	/
Clc1ccc(N=C2SCC3CCCCN23)cc1 (configuration not stated)	-4	12%	-20%	-26%	1%
COc1ccc(CN2CCNC(=O)C2CC(=O)N2CCCCO2)c(OC)c1 (configuration not stated)	0	8%	5%	21%	8%
N#CCCN(Cc1ccccc1)C(CCc1ccccc1)C(=O)NC1CCCCC1 (configuration not stated)	-8	?	?	?	?
CCOC(=O)c1c(C)oc2c1c(C(c1ccccc1)N1CCOCC1)c(O)c1ccccc12 (configuration not stated)	-71*	0%	?	18µM*	0%
CC(C)C(NC(=O)c1ccco1)C(=O)NCC(c1ccco1)N1CCCCC1 (configuration not stated)	-3	6%	-4%	-9%	3%
Cc1ccc(NC(=O)C(=O)NCC(c2cccnc2)N2CCN(Cc3ccccc3)CC2)cc1Cl (configuration not stated)	/	/	10µM*	7.3µM*	/
CCC(=O)Nc1ccc(N2CCN(Cc3ccccc3)CC2)cc1	9	-7%	-4%	-21%	-1%
COc1ccc(-c2c(C#Cc3ccsc3)c3cc(-c4ccc(C(N)=O)cc4)ccc3n2C)cc1	-7	12%	23µM*	?	-10%
c1ccc(Nc2nc3ccccc3n3cnnc23)cc1	34	4%	-26%	-25%	3%
Cc1c(CCO)c(=O)oc2n[nH]c(-c3ccccc3)c12	-61*	-2%	-15%	-30%	-4%
Cc1ccnc(NC(=O)C2CCN(S(=O)(=O)c3ccc(C)c(C)c3)CC2)c1	-84*	-21%	-4%	-20%	-12%
OCC1(CCc2ccccc2)CCCN(CCCC(F)(F)F)C1 (configuration not stated)	-10	-4%	-11%	0%	-9%
Cc1cc(C)cc(N=Cc2ccc([N+](=O)[O-])s2)c1	-104*	?	2.6µM*	2.6µM*	21µM*
CCOc1ccc(C(=O)NCC(=O)OCCN2C(=O)c3ccccc3C2=O)cc1OCC	2	8%	-11%	3%	3%
Cc1sc2nc(C(C)C)nc(SCC(=O)NC3CC3)c2c1C	5	2%	16µM*	16µM*	1%
SMILES	IL1B secr inh	HT1080-NT tox	TDP1 cell CPT	TDP1 cell noCPT	HT1080 IDH1KD tx
COc1ccc(CNC(=O)c2ccc(CS(=O)(=O)c3ccc(Br)cc3)o2)cc1	-22	0%	23µM*	23µM*!	5%
COc1ccc(-c2oc(=O)c3cc(OC)c(OC)cc3c2C#C[C@]2(O)CC[C@H]3[C@@H]4CCc5cc(OC)ccc5[C@H]4CC[C@@]32C)cc1	7	2%	?	16µM*	5%
COc1ccc(C)cc1NC(=O)Cn1cc(S(=O)(=O)N2CCC(C)CC2)c2ccccc2c1=O	/	/	-20%	?	/
CCOC(=O)c1c(NC(C)=O)sc2c1CCN(Cc1ccccc1)C2	0	1%	?	?	-10%
COc1ccc(CNC(=O)c2cc(-c3cc(C)ccc3O)n[nH]2)cc1	-14	0%	?	?	13%
O=C(CCCN1C(=O)/C(=C/c2cccc(Br)c2)SC1=S)Nc1cccnc1	-90*	?	?	16µM*	?
O=C(N/N=C/c1ccco1)c1ccccc1OCc1ccc(Br)cc1	-5	-13%	21µM*	23µM*	-22%
Cc1nc2cc(-c3ccccc3)nn2c(C)c1CCC(=O)NC(C)c1ccc2c(c1)OCCO2 (configuration not stated)	9	-6%	?	18µM*	-2%
O=C1CN(c2nc(-c3cccs3)nc3sc4c(c23)CCCC4)CCN1	-94*	?	?	?	13µM*
COC(=O)c1cc(NC(=O)CN(c2ccccc2OC)S(=O)(=O)c2ccccc2)ccc1Cl	-22	-25%	?	?	-16%
CCCSc1nc2c(cnn2-c2ccccc2)c(=O)n1N	-63*	-1%	-2%	?	-10%
Cc1nc2ccc([N+](=O)[O-])cc2c(=O)n1Cc1ccc(Cl)cc1	18	-1%	?	?	4%
CC(C)C[C@H](NC(=O)[C@@H]1Cc2c([nH]c3ccccc23)C2c3ccccc3C(=O)N21)C(=O)NCC1CCCO1 (some centres not stated)	-20	-7%	16µM*	?	-9%
COC(=O)C1(C)CCCC2(C)c3cc(OC)ccc3C(=O)C(Br)C12 (configuration not stated)	-23	-2%	12µM*	6.5µM*	-27%

From PubChem
